# Assay results from PubChem BioAssay.
# Values joined by “and” are separate entries in the source; they are usually repeats but may differ in a detail not shown here. Equal values may be shown once. Active and inactive are the calls of the source. Cut-off read from the data, not from the text of the source, unless noted: active = inhibition above about 80%; inactive = the rest.
# Tests used:
# [1] = growth inhibition, single agent or in combination, cell-based, chromothripsis tumors, cisplatin or BGB combos (AID 1671449); details: LFS_MB_P medulloblastoma cells;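 note: cells exposed for 96 hours; 0% = vehicle DMSO and 100% = killing by high DMSO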
# [2] = growth inhibition, single agent and combos, cell-based, chromothripsis tumors, cisplatin or BGB combos (AID 1671450); details: HDN33 neuroblastoma cells, stronger effect = higher value;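 note: cells exposed to compound for four days; 0% = vehicle DMSO and 100% = cell killing by high DMSO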
# [3] = growth inhibition, single agents and combos, ICB984, cell-based, cisplatin or BGB combos, synergistic combos for chromothripsis tumors (AID 1671451; call rule not given here;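 note: cells exposed for 96 hours before readout; 0% = vehicle DMSO and 100% = killing by high DMSO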); details: ICB984 medulloblastoma cells, drug combinations, stronger effect = higher value
# [4] = growth inhibition, single agents and combos, LFS_MB_1R, cell-based, cisplatin or BGB combos, synergistic combos for chromothripsis tumors (AID 1671452); details: LFS_MB_1R medulloblastoma cells, stronger effect = higher value;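 note: cells exposed for 96 hours before readout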
# [5] = growth inhibition, single agents and combos, HTB85, cell-based, BGB or cisplatin IC20 combos, synergistic combos for chromothripsis tumors (AID 1671453); details: HTB85 osteosarcoma cells, drug combinations, stronger effect = higher value;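 note: cells exposed for 96 hours before readout; 0% = vehicle DMSO and 100% = high DMSO killing control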
# [6] = growth inhibition, single agents and combos, CRL2098, cell-based, BGB or cisplatin IC20 combos, synergistic combos for chromothripsis tumors (AID 1671454); details: CRL2098 osteosarcoma cells, drug combinations, stronger effect = higher value;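 note: cells exposed for 96 h before readout; 0% = vehicle DMSO and 100% = killing by high DMSO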
# [7] = growth inhibition, single agents and combos, HD-MB03, cell-based, BGB or cisplatin IC20 combos, synergistic combos for chromothripsis tumors (AID 1671455; in the data active = inhibition above about 83%;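 note: 0% = vehicle DMSO and 100% = high DMSO as cytotoxic control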); details: HD-MB03 medulloblastoma cells, stronger effect = higher value
# [8] = growth inhibition, single agents and combos, UWB1.289, cell-based, BGB or cisplatin combos, synergistic combos for chromothripsis tumors (AID 1671456); details: UWB1.289 ovarian carcinoma cells, stronger effect = higher value;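 note: cells exposed to compound for four days; 0% = vehicle DMSO and 100% = killing by high DMSO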
# [9] = growth inhibition, single agents and combos, LFS_MB_2R, cell-based, cisplatin combos, synergistic combos for chromothripsis tumors (AID 1671457); details: LFS_MB_2R medulloblastoma cells, stronger effect = higher value;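 note: cells exposed to compound for four days before readout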
# [10] = growth inhibition, MDA-MB-436, cell-based, BGB or cisplatin combos, synergistic combos for chromothripsis tumors (AID 1671458; call rule not given here;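 note: cells exposed for 96 hours; 0% = vehicle DMSO and 100% = killing by high DMSO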); details: MDA-MB-436 breast carcinoma growth inhibition, drug combinations, stronger effect = higher value
# [11] = UWB1.289_BRCA1 ovarian cancer growth, cell-based, BGB or cisplatin combinations (AID 1671459); details: UWB1.289 BRCA1 ovarian carcinoma, drug combinations, stronger effect = higher value
# [12] = drug combination toxicity in non-malignant astrocytes – cell-based, BGB or cisplatin IC20 combos, cytotoxicity control for chromothriptic childhood tumor combination screen (AID 1671460); details: Human astrocytes, viability inhibition, drug combinations, at 0.5 µM, stronger effect = higher value;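 note: cells exposed to compounds for 96 hours before viability readout; 0% = vehicle and 100% = killing control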
# [13] = BT084 cell growth, single and combined drugs, ICGC_MB145, cisplatin and BGB IC40 combos (AID 1671461); details: BT084 medulloblastoma cells, drug combinations, stronger effect = higher value;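 note: cells exposed to drugs for 96 hours; 0% = vehicle DMSO and 100% = high DMSO full killing control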
# [14] = RCMB18 cell growth, single agent and combined, cisplatin and BGB IC40 combos (AID 1671462); details: RCMB18 medulloblastoma cells, stronger effect = higher value;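 note: cells exposed to compound for four days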
# [15] = CRL1545 cell growth, single agent and combined, cisplatin and BGB IC20 combos (AID 1671464); details: CRL1545 osteosarcoma cells, stronger effect = higher value;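 note: cells exposed to compound for 96 hours before readout; 0% = vehicle DMSO and 100% = high DMSO killing control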
# [16] = galactose survival enhancers in mitochondrial complex I cybrids – cell-based, galactose medium, ATP luminescence, primary screen (AID 1645843;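 active = z-score of at least 1.8 in each of two replicates, scored against plate mean and spread of sample wells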;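 note: positive z means more ATP and so rescue of galactose-driven cybrid death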); details: complex I mutant cybrid cells, 72 h, stronger effect = higher value
# [17] = measured here: combination with BGB IC40, at 0.05 µM
# [18] = measured here: with BGB IC20 combination, at 0.5 µM
# [19] = measured here: with cisplatin IC20 combination, at 0.5 µM
# [20] = measured here: combination with cisplatin, at 0.5 µM
# [21] = measured here: combination with cisplatin, at 5 µM
compound,measurement,setting,value
Nc1nc(NC2CC2)c2ncn(C3C=CC(CO)C3)c2n1 (centres undefined),inhibition,"[1]; at 0.5 µM, stronger effect = higher value",18.6% (inactive) and 9.78% (inactive)
same,inhibition,"[1]; measured here: combination with BGB IC20, at 0.005 µM",-10.2% and -25.3%
same,inhibition,"[1]; measured here: combination with BGB IC40, at 0.005 µM",-2.6% and -37.7%
same,inhibition,[1]; [17],-13.2% and -43.3%
same,inhibition,"[1]; measured here: combination with cisplatin, at 0.5 µM, stronger effect = higher value",0.791% and -12%
same,inhibition,"[1]; measured here: combination with cisplatin, at 5 µM, stronger effect = higher value",42.6% and 20.9%
same,inhibition,"[2]; BGB combo, at 5 µM",7.05% and 3.14%
same,inhibition,[2]; at 0.5 µM,-27.8% (inactive) and -12.2% (inactive)
same,inhibition,"[2]; cisplatin combo, at 5 µM",15.9% and 16.9%
same,inhibition,[2]; [18],-24.7% and -14%
same,inhibition,[2]; [19],-37.5% and -12%
same,inhibition,"[2]; single agent, at 5 µM",15.7% and 29.8%
same,inhibition,"[3]; BGB IC20 combo, at 0.005 µM",-32.2% and 1.07%
same,inhibition,"[3]; BGB IC40 combo, at 0.005 µM",-10% and -27%
same,inhibition,"[3]; BGB IC40 combo, at 0.05 µM",11.7% and 20.9%
same,inhibition,[3]; at 0.5 µM,-15.2% (inactive) and -19.6% (inactive)
same,inhibition,"[3]; cisplatin combo, at 0.05 µM",9.21% and 18%
same,inhibition,"[3]; cisplatin combo, at 0.5 µM",-8.32% and -16.8%
same,inhibition,"[3]; cisplatin combo, at 5 µM",-66.5% and -40.2%
same,inhibition,"[3]; measured here: 5 uM single agent, at 5 µM",-33.4% and -23.1%
same,inhibition,[4]; at 0.5 µM,-29.4% (inactive) and -14.1% (inactive)
same,inhibition,[4]; [17],-41.9% and -20.2%
same,inhibition,[4]; [20],-65.7% and -24.2%
same,inhibition,[4]; [21],10.3% and 37.7%
same,inhibition,[5]; at 0.5 µM,-22.4% (inactive) and -2.82% (inactive)
same,inhibition,"[5]; measured here: with BGB IC20, at 0.5 µM",-29.8% and -5.83%
same,inhibition,"[5]; measured here: with BGB IC20, at 5 µM",-10.5% and 18.8%
same,inhibition,"[5]; measured here: with cisplatin IC20, at 0.5 µM",-25.7% and -8.4%
same,inhibition,"[5]; measured here: with cisplatin IC20, at 5 µM",3.54% and 48.9%
same,inhibition,"[5]; single agent, at 5 µM",15.5% and 29.1%
same,inhibition,[6]; at 0.5 µM,-73.4% (inactive) and -21.7% (inactive)
same,inhibition,"[6]; measured here: combination with BGB at IC20, at 0.5 µM",-122% and -23.9%
same,inhibition,"[6]; measured here: combination with cisplatin at IC20, at 0.5 µM",-57% and -77.8%
same,inhibition,[7]; at 0.5 µM,-12.2% (inactive) and -6.69% (inactive)
same,inhibition,"[7]; measured here: combo with BGB at IC20, at 0.5 µM",-5.41% and -19.4%
same,inhibition,"[7]; measured here: combo with cisplatin at IC20, at 0.5 µM",-23.6% and 5.04%
same,inhibition,[8]; at 0.5 µM,-7.07% (inactive) and -1.31% (inactive)
same,inhibition,"[8]; measured here: inhibition with BGB combination, at 0.05 µM",-16.1% and -7.54%
same,inhibition,"[8]; measured here: inhibition with cisplatin combination, at 0.05 µM",-20.7% and -16.3%
same,inhibition,[9]; at 0.5 µM,-0.03% (inactive) and -16.7% (inactive)
same,inhibition,[9]; [20],2.24% and -15.7%
same,inhibition,[9]; [21],-15.7% and 24.3%
same,inhibition,[10]; at 0.5 µM,0.7% (inactive) and -5.22% (inactive)
same,inhibition,"[10]; measured here: BGB combination, at 0.5 µM",5.51% and -4.19%
same,inhibition,"[10]; measured here: BGB combination, at 5 µM",23.6% and 15.9%
same,inhibition,"[10]; measured here: cisplatin combination, at 0.5 µM",-6.39% and -11.5%
same,inhibition,"[10]; measured here: cisplatin combination, at 5 µM",25.3% and 12.2%
same,inhibition,"[11]; BGB combination, concentration series, at 5 µM",21.9% and 44.1%
same,inhibition,[11]; at 0.5 µM,-6.63% (inactive) and -4.62% (inactive)
same,inhibition,"[11]; cisplatin combination, concentration series, at 5 µM",36% and 67.6%
same,inhibition,[12],-19.5% (inactive) and 11.5% (inactive)
same,inhibition,[12]; measured here: combo with BGB IC20,-10.8% and 10%
same,inhibition,[12]; measured here: combo with cisplatin IC20,-38.1% and 8.23%
same,inhibition,[13]; at 0.5 µM,-4.33% (inactive) and -11.9% (inactive)
same,inhibition,"[13]; cisplatin combination, at 0.5 µM",6.28% and -30.6%
same,inhibition,"[13]; cisplatin combination, at 5 µM",27.2% and 36.5%
same,inhibition,"[13]; measured here: BGB IC40 combination 0.05 uM, at 0.05 µM",4.8% and -24.4%
same,inhibition,"[13]; single agent, at 5 µM",29.7% and 30.5%
same,inhibition,[14]; at 0.5 µM,-22.8% (inactive) and -12.3% (inactive)
same,inhibition,"[14]; cisplatin combo, at 5 µM",15.1% and 15.7%
same,inhibition,"[14]; measured here: BGB IC40 combination, at 0.05 µM",-23.6%
same,inhibition,[14]; [20],-50.2% and -0.496%
same,inhibition,"[14]; single agent, at 5 µM",16.3% and 21.5%
same,inhibition,[15]; at 0.5 µM,-22.4% (inactive) and -10.8% (inactive)
same,inhibition,[15]; [18],-35.1% and -4.57%
same,inhibition,[15]; [19],-18.6% and -15.8%
same,inhibition,"[15]; single agent, at 0.05 µM",-49.6% and -25.5%
same,inhibition,"[15]; single agent, at 5 µM",-7.83% and 23.5%
O=C(Cn1cc(-c2cncnc2)cn1)Nc1ccnn1Cc1ccco1,z-score,[16],1.12 (inactive)
